NS1 function inh: blocks influenza NS1 protein function; Potency, µM (series often up to 46.1 µM), for inactives: top-dose activity, positive = more growth; 0.4% of 270,000 active; calls by dose curve; further: potency means the concentration at half of the fitted maximal effect; actives are rising curves; nearly all actives have a fitted effect of over 50% in size
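Read-out: OD600 growth recovery of NS1-expressing budding yeast. Cells grown overnight at 30C in -URA glucose medium, washed, resuspended and diluted 1:100 in 2% galactose assay medium, pH 6.0. Same strain lacking NS1 served as positive control.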
Shiga toxin inh: Shiga toxin inhibition | Vero cells, Shiga toxin protein synthesis inhibition reporter | 9.2% of 290,000 active | inhibition, % at 38.7 µM; in the data active means inhibition mostly above about 28%, no sharp cut-off; inactive means mostly below about 43%; further: 0% is about no effect
Pf growth 96h: P. falciparum growth inhibition at 96 hour, primary screen for plastid delayed-death inhibitors. AID 504834. Potency, µM (titrated, usually from 28.7 µM), for inactives: at the top dose activity change, negative = inhibition, most hits filed as inhibitors. P. falciparum luciferase reporter growth, 96 h. 6.9% of 320,000 active; further: potency means the concentration at half of the fitted maximal effect; on the % scale 0 is the no-effect control and ±100 the full control effect
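Readout is luminescence from an integrated firefly luciferase in P. falciparum. Red cells, 2% hematocrit and 0.05% parasitemia final, were cultured with compound through two parasite generations (96 hours) at 37 C, 5% CO2.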
FBPA Giardia inh: Giardia lamblia aldolase inhibition; Potency, µM (doses to about 59.6 µM), without a hit: at the highest dose activity, negative = inhibition, most hits filed as inhibitors; A8B2U2; purified Giardia FBPA; 0.71% of 290,000 active; AID 2451; further: potency means the concentration at half of the fitted maximal effect; on the % scale 0 is the no-effect control and ±100 the full control effect; nearly all actives have a fitted effect of over 55% in size
Target sequence (A8B2U2 whole entry, looked up): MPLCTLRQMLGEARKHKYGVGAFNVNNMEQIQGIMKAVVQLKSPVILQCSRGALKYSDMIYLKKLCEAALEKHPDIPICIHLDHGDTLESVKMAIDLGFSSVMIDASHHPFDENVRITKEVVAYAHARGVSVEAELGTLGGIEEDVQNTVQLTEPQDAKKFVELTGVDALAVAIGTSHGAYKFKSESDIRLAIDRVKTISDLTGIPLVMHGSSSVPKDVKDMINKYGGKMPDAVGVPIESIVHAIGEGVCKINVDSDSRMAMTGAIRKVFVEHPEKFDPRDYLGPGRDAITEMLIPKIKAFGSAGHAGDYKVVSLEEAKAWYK
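Giardia FBPA (40 nM reagent) was preincubated 10 min at RT with compound (up to 57.5 uM final), then substrate plus GAPDH/TPI/NAD/arsenate coupling system with diaphorase/resazurin was added; resorufin fluorescence (525/598 nm) was read after 20 min.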
CHX counter: affects cycloheximide protein synthesis inhibition readout, counter-screen. 12% of 300,000 active. max response, %. cell reporter, cycloheximide protein synthesis inhibition counterscreen. AID 2314; in the data active means max response mostly above about 13%, no sharp cut-off; inactive means mostly below about 14%; further: read at 38.3 µM for the half of the compounds with a filed dose; 0% is about no effect
Pf growth 48h: P. falciparum growth inhibition at 48 hours (one generation); P. falciparum luciferase growth in erythrocytes, 48 h; Potency, µM (titrated, usually from 28.7 µM), without a hit: top-dose activity change, negative = inhibition, actives largely listed as inhibitors; 5.9% of 310,000 active; AID 504832; further: potency means the concentration at half of the fitted maximal effect; on the % scale 0 is the no-effect control and ±100 the full control effect
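Parasite viability was followed by luminescence of a genomically integrated firefly luciferase. Cultures held 0.1% parasitemia at 2% hematocrit (final), incubated under 5% CO2 at 37 C.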
An asterisk follows results filed as active; ? = inconclusive; nt = no result given; [ ] = remark or other dose. This is a sample that favours compounds with a hit; in the whole collection about 21% have one here. Unless noted, the call rests on the fitted dose curve; in most records, active means well fitted curve in the direction sought with a large enough effect; inconclusive means small, poorly fitted or top-dose-only effect, or another doubt; inactive means no such curve, though single readings can be large; an effect the other way counts as inactive or inconclusive.

SMILES	NS1 function inh	Shiga toxin inh	Pf growth 96h	FBPA Giardia inh	CHX counter	Pf growth 48h
O=C(NCCc1ccc(C(F)(F)F)cc1)C1CCC(=O)N(CCCN2CCCC2=O)C1 (configuration not stated)	-20%	18	15µM*	5%	12*	0%
CC(NS(=O)(=O)c1ccc(OCC(=O)Nc2cccc([N+](=O)[O-])c2)cc1)c1ccccc1 (configuration not stated)	18%	-7	-34%	0%	-5	10µM*
COc1ccc(C2C=C3CNS(=O)(=O)C3CC2OC(=O)c2ccc(Cl)cc2)cc1 (configuration not stated)	nt	1	nt	-12%	-2	nt
COCC(=O)N1CCC[C@@]2(CCN(Cc3ccc(C#N)cc3)C2)C1	nt	nt	nt	1%	nt	nt
C=CCNc1nc(Nc2ccc(OC)cc2)nc(OC)n1	-16%	42	nt	-8%	8	14%
Cc1cc2oc(=O)cc(CN(C)Cc3ccccc3)c2cc1C(C)C	-11%	-7	?	5%	-1	13µM*
Cc1ccc(-c2c(C)sc3ncn(CC(=O)N4CCOCC4)c(=O)c23)cc1C	1%	-5	-3%	-6%	-3	?
CCN(C(=O)c1ccco1)c1nc(-c2ccc(OC)cc2)cs1	-43%	59	?	4%	41*	-15%
Fc1ccc([C@H]2CCNC[C@H]2COc2ccc3c(c2)OCO3)cc1	nt	nt	nt	9%	nt	nt
Cc1nc(-c2cccc(NC(=O)c3ccc(Br)o3)c2)cs1	-55%	25	?	nt	16	-9%
COc1ccc(S(=O)(=O)NCc2ccco2)cc1N(C)S(=O)(=O)c1ccccc1	2%	51*	?	-6%	33*	-5%
Cc1cc(C)c(-c2csc(Cc3nc(-c4cc5ccccc5oc4=O)cs3)n2)cc1C	-2%	-8	?	2%	7	?
COc1ccc(NC(=O)N2CCN(C(=O)c3ccco3)CC2)c(OC)c1	-2%	2	?	nt	-2	-1%
COCCCNC(=O)C1CCCN(S(=O)(=O)c2cccc3nsnc23)C1 (configuration not stated)	5%	1	-19%	10%	3	9%
CCn1c(=O)n(CC)c2cc(N3CCCC3)c(NC(=O)c3cccc(OC)c3)cc21	-12%	4	0.74µM*	?	-3	?
COc1ccc(C2c3[nH]c4ccccc4c3C[C@H]3C(=O)N(C)CC(=O)N23)cc1OC (some centres not stated)	-1%	-5	?	-8%	-3	?
O=C1C(Cl)=C(N2CCCC2)C(=O)N1c1ccc(F)cc1	14%	10	0%	5%	-2	?
CC(C)(CO)[C@@H](O)C(=O)NCCC(=O)O	nt	nt	3%	nt	nt	-1%
CCC/C=N/NC(=O)c1ccc(F)cc1	nt	75*	-20%	-2%	24*	?
O=C(c1ccncc1)N1CCC2(CC1)CN(c1ccccn1)C2	nt	nt	nt	-7%	nt	nt
Cc1ccc2oc(-c3cccc(NC(=O)C4CCCO4)c3)nc2c1 (configuration not stated)	-46%	76*	10µM*	6%	41*	225%
ClC(Cl)(Cl)c1nc2ccccc2n2nncc12	-37%	-6	?	2%	-3	0.33µM*
Cc1ccccc1Cn1c(=O)n(-c2ccccc2)c(=O)c2ccc(C(=O)NCc3ccco3)cc21	11%	-26	8.3µM*	-1%	-8	-6%
N#Cc1ccsc1NC(=O)c1cccc(-n2cnnn2)c1	2%	26	-5%	-18%	10*	15%
COc1cccc(CC(NC(C)=O)C(=O)NC2CCN(C(=O)C3CC3)CC2)c1OC (configuration not stated)	-1%	20	11%	5%	-6	-19%
SMILES	NS1 function inh	Shiga toxin inh	Pf growth 96h	FBPA Giardia inh	CHX counter	Pf growth 48h
CCCCn1c(N)c(N(CCC(C)C)C(=O)CCN2C(=O)C3CC=CCC3C2=O)c(=O)[nH]c1=O (configuration not stated)	nt	nt	?	nt	nt	-7%
Cc1ccccc1NC(=O)C1Cc2ccccc2CN1C(=O)OCc1ccccc1 (configuration not stated)	-13%	12	13µM*	2%	-3	-23%
O=C(OCc1nnc(-c2ccccc2)o1)C12CC3CC(CC(Br)(C3)C1)C2	nt	56*	125%	-1%	35*	69%
Cc1cccc(COc2ccccc2C(=O)OCC(=O)N(C)c2c(N)n(Cc3ccccc3)c(=O)[nH]c2=O)c1	-8%	11	?	nt	6	?
CC(C)CN1CCC(=O)N(CCSc2ccccc2)CC1	10%	37*	325%	7%	39*	231%
O=C(Cc1c(F)cccc1Cl)Nc1ccc(S(=O)(=O)Nc2nccs2)cc1	-2%	5	50%	nt	-4	?
COc1ccc(CC(=O)NNC(=O)COc2ccc3ccccc3c2)cc1	-17%	-10	1.7µM*	-1%	-2	20%
Cc1ccc(CCNC(=O)C2CCCN(S(=O)(=O)c3cccc4nsnc34)C2)cc1 (configuration not stated)	-9%	-2	4.1µM*	1%	-1	nt
CCn1c2ccccc2c2cc(NC(=O)c3cccc(OC)c3)ccc21	-14%	95*	-35%	-2%	20*	?
CC(C)C[C@H](NC(=O)c1[nH]cnc1C(=O)Nc1ccc(CNC(=O)OC(C)(C)C)cc1)C(=O)OC(C)(C)C	?	-5	6.6µM*	-25%	-1	8.3µM*
Cc1ccc(-n2nnnc2SCC(=O)N2CCc3ccccc3C2)c(C)c1	-40%	10	13µM*	-8%	1	?
Cc1onc(-c2c(Cl)cccc2Cl)c1C(=O)N1CCOCC1	11%	-5	19%	6%	-9	-4%
O=C(Nc1ccccc1C(F)(F)F)C1CCN(C(=O)Cc2ccccc2)CC1	-10%	-3	-20%	-5%	-2	7%
COc1ccccc1CN1CC(C(=O)NCCCc2ccc(F)cc2)CCC1=O (configuration not stated)	-1%	6	?	16%	9	-20%
COc1ccc(C(=O)Nc2nc3ccccc3s2)cc1OC	-7%	16	122%	-1%	1	?
COc1ccc(CCC(=O)NCCS(=O)(=O)N2CCN(c3ccc(F)cc3)CC2)cc1	nt	nt	?	nt	nt	-8%
CCOC(=O)c1c(C)[nH]c(C=Nc2ccccc2)c1O	4%	1	9.3µM*	?	16	-1%
Cc1onc(-c2ccccc2)c1C(=O)OCC(=O)Nc1ccc(Cl)cc1	nt	nt	-6%	nt	nt	?
CCOc1ccc2nc(SCC(=O)c3ccc(Cl)s3)sc2c1	1%	-2	-12%	-12%	0	nt
CC(C)Nc1nc2ccccc2c(=O)[nH]1	-2%	8	10µM*	0%	6	-14%
CC(Sc1nnc(C2CC2)n1C1CC1)C(=O)NC1(C#N)CCCCC1 (configuration not stated)	nt	nt	-3%	nt	nt	2%
CCOc1ccc(-n2c(=O)c3sccc3n(CC(=O)NC3CCCCC3)c2=O)cc1	0%	-35	36%	-1%	1	-8%

Bioassay records (PubChem BioAssay)
